High-throughput results deposited in PubChem BioAssay by National Center for Advancing Translational Sciences (NCATS).
This is a sample that favours compounds with a hit; in the whole collection about 19% have one here.
IL-1B inflam inh – inflammasome signaling inhibition, IL-1 beta readout; activity change, % at 57.5 µM; THP-1 LPS/ATP IL-1B secretion, AlphaLISA, 16 h; hits give low values; 360,000 tested, 4.7% active; in the data active = activity change below about -50%; inconclusive = mostly about -30% to -49%
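Secreted IL-1B measured by AlphaLISA bead assay after 16 h compound exposure of THP-1 cells; compounds (final up to 57.5 uM) added 1 h before LPS (250 ng/mL) and ATP (1.25 mM) stimulation; lower signal means less secretion.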
HT1080 IDH1KD tx – toxicity to HT-1080 IDH1 knockdown cells (counter line). HT-1080 IDH1 knockdown viability, ATP luminescence, 48 h. Potency, µM (highest dose often 46.1 µM), inactives show top-dose activity, negative = toxicity, hits mostly cytotoxic. 360,000 tested, 2% active. AID 686971;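 also: potency is read from the fitted curve at half-maximal effect; 0% = DMSO wells and -100% = cell-free medium wells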
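Using the IDH1-knockdown HT-1080 line run in the same batch and compound series as the NT line, viability after 48 h at 37 °C was determined by CellTiter-Glo luminescence and expressed as % activity.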
HT1080NT lethal – kills 2HG-producing HT-1080-NT fibrosarcoma cells | Potency, µM (series often up to 46.1 µM), for the others: at the top dose activity, negative = less viability, hits mostly cytotoxic | 360,000 tested, 1.6% active | AID 686970 | HT-1080-NT fibrosarcoma viability, CellTiter-Glo ATP luminescence, 48 h;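 also: NT is the 2HG producing partner of a matched IDH1 knockdown line; potency is read from the fitted curve at half-maximal effect; 0% = DMSO-treated cells and -100% = media-only wells without cells; nearly all actives have a fitted effect of over 55% in size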
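Toxicity toward the 2HG-producing NT line was scored as %Activity, normalised to DMSO and no-cell wells, from CellTiter-Glo luminescence after 48 hours' treatment.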
DT40 TDP1 no CPT – qHTS for Inhibitors of human tyrosyl-DNA phosphodiesterase 1 (TDP1): qHTS in cells in absence of CPT | DT40 Tdp1-/- hTDP1 cells, no CPT, ATP luminescence, 48 h | Potency, µM (titrated, usually from 46.2 µM), for inactives: at the highest dose activity change, negative = growth inhibition, hits mostly inhibitors | 420,000 tested, 15% active; also: potency is read from the fitted curve at half-maximal effect; nearly all actives have a fitted effect of over 55% in size
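Readout: luminescence from CellTiter-Glo after 30 min in the dark at RT. Cells: DT40 Tdp1-/- with stable hTDP1, 400/well. Exposure: compounds alone, ≥48 hr, 37 °C.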
DT40 TDP1 CPT – DT40-hTDP1 cell growth loss with CPT; Potency, µM (series often up to 46.2 µM), for inactives: at the highest dose activity change, negative = growth inhibition, most hits filed as inhibitors; 420,000 tested, 12% active; chicken DT40 Tdp1-/-;hTDP1 cells + 20 nM CPT, ATP luminescence, 48 h; also: potency is read from the fitted curve at half-maximal effect; nearly all actives have a fitted effect of over 55% in size
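Chicken DT40 Tdp1-/- cells stably complemented with human TDP1 were seeded at 400 cells/well in medium containing 20 nM camptothecin, exposed to pin-transferred compounds, and grown at 37 °C for at least 48 hr. Viability was read as ATP luminescence.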
The depositor's hits bear a star; ? = inconclusive; / = not tested or not shown; [ ] = another dose, or the depositor's remark. Unless noted, calls follow the shape of the dose curve; as a rule, active = well fitted curve in the direction sought with a large enough effect; inconclusive = small, poorly fitted or top-dose-only effect, or another doubt; inactive = no such curve, though single readings can be large; an effect the other way counts as inactive or inconclusive. Unless noted, % is scaled to controls: 0 for no effect and ±100 for the full control effect.

SMILES	IL-1B inflam inh	HT1080 IDH1KD tx	HT1080NT lethal	DT40 TDP1 no CPT	DT40 TDP1 CPT
COc1ccc(NC(=O)CSc2nnc(-c3ccccc3C)n2N)cc1	-1.2	0.2%	2.8%	20.6µM*	16.4µM*
COCCNc1ncnc2ccc(-c3c(C)noc3C)cc12	/	/	/	?	11.6µM*
O=C(O)CN1C(=O)/C(=C/C=C/c2ccccc2)SC1=S	18.9	-2.9%	5.7%	?	?
CC(C)Cn1c(N)c(C(=O)COC(=O)c2cccnc2Cl)c(=O)n(C)c1=O	21.0	8.8%	7.3%	10.3µM*	?
COc1ccc(OC)c(NC(=O)C2CCCN(S(=O)(=O)c3c(C)nn(C)c3C)C2)c1 (configuration not stated)	-11.5	7.1%	2.4%	20.6µM*	?
CSC1=NC(C)N2C(SC)=NC(C)N12 (configuration not stated)	6.9	-1.2%	2.3%	6.5%	10.0%
CCn1cc(C(=O)Nc2ncccc2O)c(=O)c2cc(F)c(N3CCN(C(=O)c4ccco4)CC3)cc21	-1.3	6.6%	4.7%	8.2µM*	13µM*
COC(=O)c1ccccc1NC(=O)/C=C/c1cc(OC)c(OC)c(OC)c1	-84.6*	-7.8%	-4.4%	20.6µM*	20.6µM*
CCOC(=O)Cc1csc(NC(=O)c2cnc3sc(C)cn3c2=O)n1	21.0	11.1%	25.2%	20.6µM*	?
CSc1ccc(CCNC(=O)C2CCN(c3nc4ccccc4nc3C(F)(F)F)CC2)cc1	/	/	/	11.6µM*	14.6µM*
Cc1cc(N2CCC(C)CC2)nc2ccc(NC(=O)CCC(=O)N3CCN(c4cccc(C(F)(F)F)c4)CC3)cc12	/	/	/	2.31µM*	3.26µM*
COC(=O)c1sc(-c2ccc(Cl)cc2)cc1NC(=O)COCC(=O)O	-20.9	-0.2%	6.7%	-14.5%	-8.8%
CCOc1ccc(S(=O)(=O)N2CCC(C(=O)N3CCN(c4ccccc4F)CC3)CC2)cc1C	-28.4	-7.6%	-2.6%	29.1µM*	23.1µM*
COc1ccc(-c2csc3nc(-c4ccc(Cl)cc4)oc(=O)c23)cc1	/	/	/	-3.3%	-1.2%
COc1cccc(/C=N/NC(=O)CNC(=O)c2cccs2)c1O	112.2	?	?	9.2µM*	5.8µM*
O=C(Nc1ccc(F)c(F)c1)c1oc2ccccc2c1NC(=O)C1CCCO1 (configuration not stated)	26.9	-4.7%	-22.6%	5.17µM*	?
O=C(Nc1cccc2cccnc12)c1cccc([N+](=O)[O-])c1	-7.6	4.6%	8.6%	6.6%	11.9%
CCc1cccc2c1NC1(CCCC1)CC2C (configuration not stated)	33.5	-0.6%	17.0%	20.6µM*	?
COc1cc(NC(=O)NC(C)(C(F)(F)F)C(F)(F)F)cc(OC)c1OC	-8.9	2.1%	-5.0%	?	-12.1%
C/C(=N\NC(=O)c1ccccc1F)c1cccc(NC(=O)c2ccccc2)c1	-1.5	5.1%	13.0%	-18.4%	-24.2%
CCCOc1ccc(C(=O)N(Cc2cccs2)c2ccc(C)cc2)cc1	/	/	/	-24.8%	-22.4%
O=C(Nc1nncs1)C12CC3CC(CC(Cl)(C3)C1)C2	1.7	-1.8%	-0.7%	-6.0%	13.7%
CCOC(CNC(=O)c1nnc(Cc2cc(OC)c(OC)c(OC)c2)o1)OCC	3.8	3.0%	14.4%	2.3%	3.0%
Cc1cccc(NC(=O)c2cc(NC(=O)C3CCCCC3C(=O)O)ccc2N2CCCCC2)c1 (configuration not stated)	-8.4	-12.2%	7.6%[9.24 µM]	0.1%	-2.8%
O=C(OCc1c(-c2ccccc2)ncc2ccccc12)c1ccco1	-11.6	-2.6%	0.2%	-28.3%	?
SMILES	IL-1B inflam inh	HT1080 IDH1KD tx	HT1080NT lethal	DT40 TDP1 no CPT	DT40 TDP1 CPT
Cc1cc(C)c(S(=O)(=O)NCc2ccc3c(c2)cc(C)n3C)c(C)c1	36.3	-3.0%	-3.8%	23.1µM*	?
Cc1cc(C)cc(NC(=S)N2CCN(CCO)CC2)c1	0.0	-0.2%	-4.9%	-13.2%	5.4%
CCn1c(SCC(=O)NNC(=O)c2ccc(C)cc2)nnc1C(C)C	1.2	-8.1%	-5.8%	10.3µM*	?
O=C(COC(=O)c1cc2ccccc2oc1=O)Nc1ccc(F)cc1F	6.8	14.1%	16.1%	16.6%	1.1%
CCN(C[C@H]1N[C@@](C)(C(=O)OC)[C@H]2C(=O)N(C)C(=O)[C@@H]12)C(=O)Nc1ccc(C)cc1	0.0	3.8%	1.7%	2.8%	12.3%
COc1cc2ncnc(NCc3ccccc3Cl)c2cc1OC	-8.8	17.1%	12.4%	13µM*	20.6µM*
CC1(C)CC(=O)C2=C(C1)Nc1ccccc1NC2c1ccc([N+](=O)[O-])cc1 (configuration not stated)	-0.3	2.6%	15.4%	-8.4%	1.1%
COCCNC(=O)C1CCN(c2nc3ccccc3nc2C(F)(F)F)CC1	/	/	/	-20.4%	?
COc1ccc(NC(=O)c2ccc(-n3c(C)ccc3C)cc2)c(OC)c1	-75.4*	-21.8%	-3.9%	?	?
COc1cccc(NC(=O)c2cccc(S(=O)(=O)N3CCN(Cc4ccccc4)CC3)c2)c1	?	-4.9%	-3.0%	?	?
COc1ccc(CCNC(=O)COc2ccc(C)nc2[N+](=O)[O-])cc1OC	16.2	-0.8%	-5.7%	-26.9%	-4.8%
CCCCCCCCCCC(C)(C)C(=O)Nc1c(OC)cc(OC)cc1OC	/	/	/	10µM*	10µM*
CC1CN(C(=O)c2cc3cc(Br)ccc3[nH]2)CC(C)O1 (configuration not stated)	-12.3	-0.6%	-3.4%	?	-26.3%
CCCCNC(=O)C1(C)CCN1Cc1cc(C)ccc1C (configuration not stated)	-0.3	17.3%	2.4%	?	23.1µM*
Cc1noc(C)c1NC(=O)N(C)C[C@H]1OCCCC[C@@H](C)Oc2ccc(NC(=O)Nc3ccc(F)cc3)cc2C(=O)N([C@@H](C)CO)C[C@H]1C	11.2	-0.8%	-14.5%	18.4µM*	?
O=C(C[C@H]1C/C=C\C[C@@H](Cc2ccc(F)cc2)C(=O)O[C@H](c2ccccc2)CNC1=O)NCCO	-1.5	1.8%	-1.7%	?	?
CCc1nc(SCC(=O)Nc2ccc3c(c2)OCCO3)c2oc3ccccc3c2n1	4.3	-0.1%	1.6%	25.9µM*	?
C[C@@H](c1ccccc1)N1C[C@H](COCc2ccccc2)Oc2cc(N3CCC[C@@H]3CO)ccc2S1(=O)=O	-12.2	?	?	?	?
Cc1cc(/C=C2\C(=N)N3N=C(CC(=O)N4CCOCC4)SC3=NC2=O)c(C)n1Cc1ccccc1	20.4	4.4%	6.0%	10.4%	1.4%
O=C(NCC1(N2CCOCC2)CCCC1)c1cnn(-c2ncc3c(n2)-c2ccccc2CC3)c1C1CC1	/	/	/	-1.3%	9.2%[9.04 µM]
CC1=C(C(=O)OCCC#N)C(c2cc3c(cc2Br)OCO3)NC(=O)N1 (configuration not stated)	-19.2	-2.0%	-1.8%	-5.0%	-15.1%
Cc1cc(C2C(C#N)=C(N)Oc3n[nH]c(C)c32)c(C)s1 (configuration not stated)	?	-12.1%	?	?	8.2µM*
CCCNC(=O)c1ccc(COc2ccc(C(C)(C)C)cc2)o1	-68.8*	-18.9%	?	13µM*	?
